From PubChem BioAssay
D2 antag = D2 dopamine receptor (human) antagonism; HEK293 TREx D2 cells, calcium flux, dopamine EC80; inhibition, % at 10 µM; actives 2% (n = 340,000); AID 485344; in the data active = inhibition above about 30%; inactive = below that, where a call was filed; note: 0% is about no effect
Target sequence (P14416 whole entry, looked up): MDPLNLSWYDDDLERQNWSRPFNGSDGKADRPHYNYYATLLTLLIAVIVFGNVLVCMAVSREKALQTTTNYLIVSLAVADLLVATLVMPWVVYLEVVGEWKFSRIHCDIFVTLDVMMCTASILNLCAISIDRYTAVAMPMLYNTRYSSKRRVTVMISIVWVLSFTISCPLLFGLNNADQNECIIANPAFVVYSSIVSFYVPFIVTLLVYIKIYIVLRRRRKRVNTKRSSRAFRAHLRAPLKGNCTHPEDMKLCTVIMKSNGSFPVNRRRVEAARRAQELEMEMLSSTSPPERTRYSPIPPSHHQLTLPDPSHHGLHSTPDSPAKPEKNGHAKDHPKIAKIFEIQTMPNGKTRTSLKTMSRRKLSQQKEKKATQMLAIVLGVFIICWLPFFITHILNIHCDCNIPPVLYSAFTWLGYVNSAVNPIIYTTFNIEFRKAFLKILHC
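Tetracycline-induced HEK293 T-REx cells expressing D2 force-coupled to calcium signalling were dye-loaded, exposed to compound for 180 s, then challenged with an EC80 of dopamine; calcium flux was followed kinetically for a further 180 s.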
D2 ag-1 = human D2 receptor agonism in beta-arrestin assay; P14416; DiscoveRx PathHunter D2 beta-arrestin, luminescence, 90 min; 100% = 57 uM dopamine signal; activation, % (test concentration not listed); actives 0.084% (n = 360,000); in the data active = activation above about 40%; inconclusive = between about 15% and that limit
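Agonist mode: compounds alone added to overnight-plated D2 PathHunter cells for 90 min at 37 C, with 57 uM final dopamine (EC100) defining full response. Beta-arrestin recruitment detected by chemiluminescent reagent, read after 1 h at ambient temperature.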
D2 ag-2 = activates the human D2 dopamine receptor; P14416; HEK293 T-REx D2 cells, calcium flux agonist mode; activation, % at 2 µM; actives 0.53% (n = 340,000);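 active = activation over 3 SD above normal in the single-dose calcium agonist read, cut at about 30% in these data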; note: 0% is about no effect
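HEK293 Trex D2 cells, tetracycline-induced, o/n 30 C 5% CO2; no-wash Ca dye, RT 30–90 min; 10-cycle baseline, 23 nl cpd added, kinetic Ca read 180 s; agonist hits = positive Ca response.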
D2 PAM-1 = human D2 receptor positive allosteric modulation | P14416 | DiscoveRx D2 beta-arrestin cells, luminescence, 90 min; 100% = 57 uM dopamine signal | potentiation, % (no concentration beside the values) | actives 0.23% (n = 360,000) | AID 624464; in the data active = potentiation above about 50%; inconclusive = mostly about 30% to 49%
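PathHunter beta-arrestin assay in DiscoveRx D2 cells. Compounds were added with an EC20 of dopamine (50 nM final) for 90 min at 37 deg C. Luminescence was read 1 h after detection reagent, with 57 uM dopamine as the EC100 control.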
D2 PAM-2 = positively modulates the human D2 dopamine receptor allosterically. HEK293 T-REx D2, calcium flux, EC20 dopamine potentiation. potentiation, % at 10 µM. actives 0.34% (n = 340,000);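 active = potentiation over 3 SD above the plate norm, cut at about 30% in these data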; note: 0% is about no effect
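Tetracycline-induced HEK293 T-REx cells force-coupled to calcium signalling expressed D2; compounds were pin-added after a 10 s baseline, read kinetically 180 s, then an EC20 dopamine challenge followed with a further 180 s calcium read.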
* marks the source's active call; other numbers are inactive results; ? = inconclusive; nt = no result shown. Hits are enriched below; roughly 2.4% of the tested compounds scored in any of these assays.

SMILES	D2 antag	D2 ag-1	D2 ag-2	D2 PAM-1	D2 PAM-2
CNC(=O)N(O)C1N(/N=C/c2ccc(C)cc2)C(=S)SC1(C)C (stereo unspecified)	-4	-4	0	-10	-4
CN(C)S(=O)(=O)N1CCC(N2CCN(Cc3ccc(F)cc3)C(=O)C2=O)CC1	nt	nt	0	nt	6
Cc1c(Cl)c(C(=O)NNC(=S)NCc2ccco2)nn1C	35*	-1	0	-1	2
CC1=NN(c2cccc(F)c2)C(=O)/C1=C/c1ccc(N(C)C)cc1	32*	1	0	-18	-21
C/C(=N/Nc1ccc(C(=O)O)cc1)c1ccc(O)c(O)c1O	-6	?	0	85*	0
Cc1cc(C(=O)OCC(=O)NCCc2ccc(S(N)(=O)=O)cc2)c2ccccc2n1	38*	-2	0	-4	0
CCOC(=O)N1CCN(CCC(=O)Nc2ccc(OC)cc2OC)CC1	36*	-1	34*	-33	-16
CN1C(=O)c2oc3ccccc3c(=O)c2C1c1cccnc1 (stereo unspecified)	nt	-2	nt	-7	nt
CCOC(=O)C1(CCOC)CCN(Cc2nc(-c3cccs3)oc2C)CC1	31*	-3	1	-14	-22
COc1ccc(C2C=C(c3ccccc3)Nc3nc(NC(=O)/C=C/c4ccc(F)cc4)nn32)cc1 (stereo unspecified)	nt	nt	-1	nt	5
C=CCNC(=O)c1oc2ccc(S(=O)(=O)N3CCC4(CC3)OCCO4)cc2c1C	-1	0	0	-5	33*
CCc1nnc(NC(=O)C(C)N2C(=O)C3C4C=CC(C4)C3C2=O)s1 (stereo unspecified)	33*	-2	1	-4	-10
Cc1nn(-c2ccccc2)c(N)c1C(O)(CSc1nccn1C)C(F)(F)F (stereo unspecified)	37*	0	0	6	0
COc1ccc(C(=O)Nc2cccc(OCc3cc(=O)n4c5c(sc4n3)CCCC5)c2)cc1OC	nt	nt	0	nt	2
COc1cccc(N2CCN(CC(=O)Nc3ccc(-n4cnnn4)cc3)CC2)c1	9	5	2	-1	-4
COc1ccc(Cl)cc1NC(=O)C1CCN(C(=O)C2CC(=O)N(c3ccc(C)cc3)C2)CC1 (stereo unspecified)	37*	-3	1	-2	-10
N#CCCn1cc(CNC2CCC(O)CC2)c2ccccc21 (stereo unspecified)	5	-2	0	-2	30*
CCCCOc1ccc(C(=O)NCc2cn3cccc(C)c3n2)cc1	nt	nt	0	nt	5
CCCCN(CC)CCNC(=O)c1cc2c(-c3ccccc3F)nn(C)c2s1	-28	44*	1	8	-4
O=C(NCc1ccccc1Cl)c1ccc2c(c1)N(Cc1ccccc1)C(=O)c1ccccc1S2	nt	nt	1	nt	-5
COC(=O)C1=C(C(=O)OC)N2C=CC=CC2(C)C(C(=O)OC)=C1C(=O)OC (stereo unspecified)	32*	-3	-2	-9	-1
Nc1nc(N2CCN(C(c3ccccc3)c3ccccc3)CC2)n[nH]1	-3	-1	0	4	-2
O=C(Nc1nnc(-c2ccccc2F)s1)C1CCCO1 (stereo unspecified)	40*	-1	1	2	1
COc1ccc(S(=O)(=O)N2CCC3(CC2)CC(=O)c2ccccc2O3)cc1OC	45*	9	0	-4	-11
CCCCS(=O)(=O)CC(O)CSc1nc(-c2ccc(C)cc2)cc(-c2ccccc2)c1C#N (stereo unspecified)	nt	nt	0	nt	-6
SMILES	D2 antag	D2 ag-1	D2 ag-2	D2 PAM-1	D2 PAM-2
COc1ccc(CCn2nc(C)c([N+](=O)[O-])c2C)cc1	32*	2	-1	-6	-16
CCOC(=O)/C(=C\c1ccc(OC)c(OC)c1)C(=O)c1cccnc1	2	-2	3	-5	40*
CC1=Nc2ccccc2/C1=C/c1nc(-c2ccc(C)s2)oc1O	nt	-5	nt	-10	nt
FC(F)(F)c1ccc(C2[C@H]3CN(Cc4ccc(-c5ccccc5)cc4)[C@H](c4ccccc4)C34CC2(c2ccccc2)C4)cc1 (stereo partly specified)	35*	0	0	-1	7
Cc1nc(-c2cccc(NC(=O)COc3ccc(Cl)cc3)c2)cs1	70*	-4	0	-54	-16
CCOc1ccc(-n2ccnc2SCC(=O)Nc2ccc3c(c2)OCO3)cc1	nt	nt	0	nt	4
